Where “and” joins values, the source holds several entries; their conditions need not be identical. Equal entries are not always repeated. Inconclusive results are not listed. Calls of active or inactive are those of the source. Calls come from the whole dose curve; as a rule, active = well fitted curve in the direction sought with a large enough effect in the repeat runs; inconclusive = weak or mixed curves; inactive = no such curve, though single readings can be large; an effect the other way counts as inactive or inconclusive.
The compounds below were run against Cytochrome P450 2D6 (Homo sapiens) (UniProt P10635) (assay: Cytochrome P450 family 2 subfamily D member 6 (CYP2D6) small molecule antagonists: luciferase biochemical (cell-free) qHTS assay (AID 1645840)). Details: P450-Glo CYP2D6 enzyme, luciferin luminescence, 1 h; series mostly up to 57.4 µM; activity change, negative = inhibition: at the top concentration.
Method in brief: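 P450-Glo CYP2D6 system: proluciferin substrate converted by enzyme to luciferin, read by luminescence proportional to activity. Enzyme-substrate mix with compound 10 min at room temperature, then NADPH regeneration 1 h before detection reagent.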
% is set by controls: 0 for no effect and ±100 for the full control effect; potency is the fitted concentration of half-maximal effect.
Note: nearly all actives have a fitted effect of over 55% in size.

Chain of Cytochrome P450 2D6 (Homo sapiens) (P10635 whole entry, looked up): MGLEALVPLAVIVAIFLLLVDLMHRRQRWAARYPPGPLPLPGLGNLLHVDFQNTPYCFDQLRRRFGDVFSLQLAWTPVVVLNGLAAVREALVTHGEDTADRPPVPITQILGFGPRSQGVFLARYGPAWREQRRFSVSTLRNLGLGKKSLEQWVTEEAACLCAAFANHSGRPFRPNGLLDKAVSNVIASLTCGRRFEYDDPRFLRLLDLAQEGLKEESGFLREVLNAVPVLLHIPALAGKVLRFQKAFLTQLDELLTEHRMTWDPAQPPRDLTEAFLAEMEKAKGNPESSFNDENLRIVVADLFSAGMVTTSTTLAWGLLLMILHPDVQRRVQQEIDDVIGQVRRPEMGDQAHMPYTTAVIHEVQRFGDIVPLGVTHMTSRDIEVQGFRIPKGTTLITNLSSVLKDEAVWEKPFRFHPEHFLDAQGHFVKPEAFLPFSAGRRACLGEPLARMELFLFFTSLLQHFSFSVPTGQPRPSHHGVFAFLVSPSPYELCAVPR

Q: For O=C(N[C@@H](COc1ccc2[nH]c(=O)[nH]c2c1)c1ccccc1)c1cccn(Cc2ccc(F)c(F)c2)c1=O, which Potency is on record?
A: 4.25 µM (active)

Q: Which “activity change, negative = inhibition” value does the source give for O=C(Nc1ccncc1)C(=O)c1cn(Cc2ccc(Cl)cc2)c2ccccc12 here?
A: -27.8% (inactive)

Q: CSCC[C@@H](NC(=O)[C@@H](Cc1ccccc1)NC(=O)CNC(=O)CNC(=O)[C@@H](N)Cc1ccc(O)cc1)C(=O)O was tested. Which “activity change, negative = inhibition” value did it give?
A: 3.7% (inactive)

Q: O=c1[nH]c2ccc(Cl)cc2c(N[C@@H]2CN3CCC2CC3)c1-c1nc2ccccc2[nH]1 was tested. Which Potency did it give?
A: 1.69 µM (active) and 2.39 µM (active)

Q: For O=C(Oc1ccc([N+](=O)[O-])cc1)N1CCN(Cc2cccc(Oc3ccccc3)c2)CC1, which Potency is on record?
A: 2.68 µM (active)

Q: Which Potency does the source give for Cc1[nH]nc2ccc(-c3cncc(OC[C@@H](N)Cc4c[nH]c5ccccc45)c3)cc12 here?
A: 3.79 µM (active)

Q: For CCOC(=O)Nc1ccc(NCc2ccc(F)cc2)cc1N, which Potency is on record?
A: 19 µM (active)

Q: How did the “activity change, negative = inhibition” value turn out when O=C(O)c1ccccc1O was run?
A: 17.6% (inactive)

Each compound was assayed against Cytochrome P450 2C9 (Homo sapiens) (UniProt P11712) (assay: Cytochrome P450 family 2 subfamily C member 9 (CYP2C9) small molecule antagonists: luciferase biochemical (cell-free) qHTS assay (AID 1645842)). Details: P450-Glo CYP2C9 enzyme assay, luciferin luminescence; series mostly up to 57.4 µM; activity change, negative = inhibition: at the top concentration.
Method in brief: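 P450-Glo CYP2C9 system: proluciferin substrate with enzyme in mix containing 0.4% BSA, 10 min at room temperature, then NADPH regeneration solution added and incubated 1 h at 37C. Detection reagent stopped reaction; luminescence read after 20 min as RLU.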

Chain of Cytochrome P450 2C9 (Homo sapiens) (P11712 whole entry, looked up): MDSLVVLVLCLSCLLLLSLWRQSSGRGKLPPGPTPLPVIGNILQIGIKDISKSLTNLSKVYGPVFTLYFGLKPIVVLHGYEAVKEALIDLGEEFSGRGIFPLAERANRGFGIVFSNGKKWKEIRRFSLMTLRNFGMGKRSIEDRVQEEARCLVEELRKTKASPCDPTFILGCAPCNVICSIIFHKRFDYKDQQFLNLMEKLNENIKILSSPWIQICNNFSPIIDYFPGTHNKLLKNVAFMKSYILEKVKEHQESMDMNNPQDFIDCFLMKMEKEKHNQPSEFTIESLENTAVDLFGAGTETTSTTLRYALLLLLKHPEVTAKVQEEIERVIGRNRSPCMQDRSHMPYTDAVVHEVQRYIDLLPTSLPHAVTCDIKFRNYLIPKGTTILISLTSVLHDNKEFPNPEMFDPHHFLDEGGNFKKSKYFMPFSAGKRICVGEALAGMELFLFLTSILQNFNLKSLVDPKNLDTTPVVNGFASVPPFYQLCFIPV

Q: Which Potency does the source give for CCN1CCN(C(=O)Cc2ccc(Nc3ncc(F)c(Nc4ccc(C(=O)Nc5ccccc5Cl)cc4)n3)cc2)CC1 here?
A: 1.9 µM (active)

Q: How did the Potency turn out when Cc1c(C(=O)Nc2cccc(C(F)(F)F)c2)cc(-c2ccccc2)n1CCCN1CCOCC1 was run?
A: 4.77 µM (active)

Q: Which Potency does the source give for O=C(N[C@@H](COc1ccc2[nH]c(=O)[nH]c2c1)c1ccccc1)c1cccn(Cc2ccc(F)c(F)c2)c1=O here?
A: 0.239 µM (active)

Q: With CCc1c(C(=O)C(N)=O)c2c(OCC(=O)O)cccc2n1Cc1ccccc1 as the compound, how does the “activity change, negative = inhibition” value read?
A: -0.252% (inactive)

Q: Which Potency does the source give for Cc1ccccc1-n1c(Cn2ncc3c(N)ncnc32)nc2cccc(C)c2c1=O here?
A: 13.5 µM (active)

Q: How did the Potency turn out when O=C(Nc1ccncc1)C(=O)c1cn(Cc2ccc(Cl)cc2)c2ccccc12 was run?
A: 0.301 µM (active)

Q: CC(=O)N(C)c1cccc(-c2ccnc3c(C(=O)c4cccs4)cnn23)c1 was tested. Which “activity change, negative = inhibition” value did it give?
A: -3.68% (inactive)

Q: With CSCC[C@@H](NC(=O)[C@@H](Cc1ccccc1)NC(=O)CNC(=O)CNC(=O)[C@@H](N)Cc1ccc(O)cc1)C(=O)O as the compound, how does the “activity change, negative = inhibition” value read?
A: -15.5% (inactive)

Q: Which Potency does the source give for O=c1[nH]c2ccc(Cl)cc2c(N[C@@H]2CN3CCC2CC3)c1-c1nc2ccccc2[nH]1 here?
A: 10.7 µM (active) and 8.49 µM (active)

Q: O=C(Oc1ccc([N+](=O)[O-])cc1)N1CCN(Cc2cccc(Oc3ccccc3)c2)CC1 was tested. Which Potency did it give?
A: 19 µM (active)

Q: With C[C@]12COC(=O)C[C@@H]1CC[C@@H]1[C@H]2CC[C@@]2(C)[C@H]1CC[C@]2(C)O as the compound, how does the “activity change, negative = inhibition” value read?
A: 0.609% (inactive)

Q: COc1ccc(N(C(=O)Oc2c(C)cccc2C)c2ccnc(Nc3ccc(N4CCN(C)CC4)cc3)n2)c(OC)c1 was tested. Which Potency did it give?
A: 21.3 µM (active)

Q: With Cc1[nH]nc2ccc(-c3cncc(OC[C@@H](N)Cc4c[nH]c5ccccc45)c3)cc12 as the compound, how does the Potency read?
A: 0.674 µM (active)

Q: For CCOC(=O)Nc1ccc(NCc2ccc(F)cc2)cc1N, which Potency is on record?
A: 9.52 µM (active)

Q: How did the Potency turn out when CC(=O)Nc1ccc(OC[C@](C)(O)C(=O)Nc2ccc([N+](=O)[O-])c(C(F)(F)F)c2)cc1 was run?
A: 9.52 µM (active)

Q: With CC(C)N(CCNC(=O)CN1CCCC1=O)C(C)C as the compound, how does the “activity change, negative = inhibition” value read?
A: -9.46% (inactive)

Q: O=C(O)c1ccccc1O was tested. Which “activity change, negative = inhibition” value did it give?
A: 1.49% (inactive)

— PubChem BioAssay (NCATS)
